Source: article PMC5540273 (PLoS ONE, 2017)

Legend:
Conditions in all cases: concentration: 1 μM, replicates: in singlicate; n = 1
WNK4 = tested on: WNK4
YANK1 = tested on: T1, YANK1
T1 construct: gene STK32A

YANK2 = tested on: T2, YANK2
T2 construct: gene STK32B

YANK3 = tested on: T3, YANK3
T3 construct: gene STK32C

YES = tested on: T4, YES
T4 construct: gene YES1

YSK1 = tested on: T5, YSK1
T5 construct: gene STK25

YSK4 = tested on: T6, YSK4
T6 construct: gene MAP3K19

ZAK = tested on: ZAK
ZAP70 = tested on: ZAP70
p38-alpha = tested on: T7, p38-alpha
T7 construct: gene MAPK14
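Note: KINOMEscan kinase panel screen.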

| SMILES | %Inh (WNK4) | %Inh (YANK1) | %Inh (YANK2) | %Inh (YANK3) | %Inh (YES) | %Inh (YSK1) | %Inh (YSK4) | %Inh (ZAK) | %Inh (ZAP70) | %Inh (p38-alpha) |
| --- | --- | --- | --- | --- | --- | --- | --- | --- | --- | --- |
| COc1ccc(Nc2nccc(N3CCC(NC(=O)Nc4ccc5c(c4)OCO5)C3)n2)cc1 (centres unmarked) [GSK1379745] | 24% | 3% | 15% | 16% | 0% | 0% | 7% | 0% | 0% | 12% |
| COC(=O)c1cccc(NC(=O)NCCNc2ccnc(Nc3ccc(F)cc3)n2)c1 [GSK1379883] | 36% | 0% | 20% | 0% | 14% | 14% | 8% | 0% | 0% | 3% |
| COc1ccc(NC(=O)Nc2ccc(C)c(-c3ccc(C(=O)Nc4ccncc4)cc3)c2)cc1 [GSK1398475] | 0% | 0% | 0% | 7% | 13% | 13% | 9% | 6% | 0% | 60% |
| C[C@H]1CC[C@@H](C(=O)Nc2ccccc2)CN1c1cc(-c2ccc3c(N)n[nH]c3c2)nc(N)n1 [GSK2283293] | 28% | 13% | 0% | 4% | 10% | 0% | 16% | 2% | 0% | 0% |
| C[C@@H]1CCN(C(=O)CO)C[C@@H]1N(C)c1ncnc2[nH]ccc12 | 0% | 19% | 0% | 0% | 0% | 0% | 7% | 7% | 0% | 5% |
